Experimental data from PubChem BioAssay AID463195 (Sanford-Burnham Center for Chemical Genomics, 2010).
Hit rate of the full screen: of about 330,000 compounds, about 4,600 (1.4%) were called active.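 How the source made its calls: active means inhibition of 40% or more at the single tested concentration; inactive means the rest.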 Only a selection was taken, and actives are over-represented in it overall.

assay: growth inhibitors of isogenic TIM10 control yeast, primary screen, counter-screen for tim10-1 yeast inhibitor project, luminescence, uHTS (AID 463195);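 further: wild-type TIM10 isogenic control strain grown at permissive 25 °C; 0% = DMSO yeast wells and 100% = minimal medium wells without yeast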; details: S. cerevisiae TIM10 strain growth, BacTiter-Glo luminescence, 24 h; at 10 µM; active compounds read high

SMILES | inhibition
O=C(N/N=C/c1cccc(Br)c1)c1ccc(N2CCCC2=O)cc1 | 12% (inactive)
O=C(NCc1ccc2c(c1)OCO2)c1c(O)nc2sccn2c1=O | 45% (active)
C/C(=N\NC(=O)C(N)=O)c1ccc2c(c1)OCCO2 | 9.07% (inactive)
O=C(/C=C/c1c(F)cccc1Cl)Nc1nn[nH]n1 | 0.073% (inactive)
Oc1[nH]c2ccc(Br)cc2c1N=Nc1nn[nH]n1 | 6.35% (inactive)
O=C(NCc1ccccc1Cl)C1CCCO1 (stereo not given) | 12.6% (inactive)
COc1ccc(Cn2c(=O)cc(C)[nH]c2=S)cc1 | 8.93% (inactive)
CCc1cc(C(N)=O)c(NC(=O)c2ccc(OC)cc2)s1 | 48.7% (active)
COc1ccc(S(=O)(=O)NC(C)c2ccccc2)cc1C(=O)N1CCCCC1 (stereo not given) | 13.1% (inactive)
CC(=O)Oc1ccc(N(C(C)=O)S(=O)(=O)c2ccc3ccccc3c2)cc1Br | 48.2% (active)
Cc1csc(=O)n1CC(=O)Nc1ccc(S(C)(=O)=O)cc1 | -3.37% (inactive)
CNC(=O)/C(C#N)=C/c1c(F)cccc1Cl | 59.2% (active)
Cc1cc(C)c([N+](=O)[O-])cc1-c1ccc(/C=N/NC(=O)c2nonc2N)o1 | -9.15% (inactive)
CCCC1(C(=O)OCC)NC(c2ccc(N(C)C)cc2)C2C(=O)N(c3ccc4c(c3)OCCO4)C(=O)C21 (stereo not given) | 4.95% (inactive)
Cc1[nH]n(C)c(=O)c1N=Nc1ccc(S(C)(=O)=O)cc1 | 6.98% (inactive)
CC(C)CCNC(=O)C1CCC(CNc2c(N3CCC(C)CC3)c(=O)c2=O)CC1 (stereo not given) | 2.16% (inactive)
CCOc1ccc(C(CC(=O)O)n2cnnn2)cc1OC (stereo not given) | -1.38% (inactive)
COC(=O)c1ccc(Oc2nc(Nc3ccc(F)cc3)nc(N3CCCC3)n2)cc1 | -20.4% (inactive)
CN(CC(=O)Nc1ccccc1C(F)(F)F)C(=O)Cc1ccccc1F | 12.1% (inactive)
Fc1ccccc1/C=C1\CCCC2=C1Nc1ncnn1C2c1ccccc1F (stereo not given) | 48.1% (active)
COc1cc(Br)cc(/C=N/c2ncn[nH]2)c1O | 48.7% (active)
COC(=O)c1sccc1NC(=O)COc1ccc(Cl)cc1 | 12.6% (inactive)

SMILES | inhibition
CCc1ccc2nc(N(CCCN(C)C)C(=O)c3ccc4c(c3)OCCO4)sc2c1 | 13.5% (inactive)
COc1ccccc1-n1ccnc(SCC(=O)NC2CCCCC2)c1=O | 15.4% (inactive)
COc1ccc(C(=O)NC(C)c2nccs2)cc1OC1CCN(C(C)C)CC1 (stereo not given) | -15% (inactive)
CS(=O)(=O)N1CCN(CC(=O)NC2CCCC2)CC1 | 1.42% (inactive)
CCCn1c(C)cc(-c2csc(NC(=O)CCc3nc4ccccc4c(=O)[nH]3)n2)c1C | -24.7% (inactive)
S=C(NCC1COc2ccccc2O1)Nc1ccc(Br)cc1 (stereo not given) | -1.91% (inactive)
Cc1ccc(S(=O)(=O)N(C)CC(=O)NCCc2c[nH]c3ccccc23)cc1 | -8.68% (inactive)
CC(C)(CCl)C(=O)Nc1ccc(Sc2ccc(F)cc2)cc1 | 42.1% (active)
CCOC(=O)c1cnc(SCc2nc(N)nc(Nc3ccc(OC)cc3)n2)nc1N | 15.4% (inactive)
O=C(Nc1cccc(S(=O)(=O)N2CCCCC2)c1)c1cncc(Br)c1 | 8.29% (inactive)
CC(=O)c1ccc(N2Cc3ccccc3C2)cc1 | 8.18% (inactive)
CCn1c(C)cc(=O)cc1-c1ccc(Cl)cc1 | -2.03% (inactive)
CSc1ccccc1NC(=O)c1cc(C2CC2)on1 | 7.03% (inactive)
CCOC(=O)c1sc2nc(C)nc(Nc3ccc(OC)c(OC)c3)c2c1C | -3.77% (inactive)
CCOC(=O)C1CCCN(C(=O)c2ccc(CS(=O)(=O)c3ccc(Br)cc3)o2)C1 (stereo not given) | 4.19% (inactive)
C=CC1C(OC2OC(CO)C(O)C(O)C2O)OC=C(C(=O)OC)C1CC1CC(=O)CC(CC(=O)CCc2ccc(O)cc2)O1 (stereo not given) | -2.71% (inactive)
COc1ccc(-c2cn[nH]c2-c2ccc(OC)cc2)cc1 | 35% (inactive)
C/C(N)=C(/C#N)C(=O)COC(=O)c1cc(-c2ccc(C)cc2)nc2ccccc12 | 23.8% (inactive)
Cc1ccc(OCC(=O)Nc2cccc3c2CCCC3)cc1C | 28.1% (inactive)
CCOC(=O)CSc1nc(N2CCOCC2)c2c(c1C#N)CC(C(C)C)OC2 (stereo not given) | 20% (inactive)
Cc1ccc(C2=N/C(=C\c3ccc(OS(=O)(=O)c4ccc(C)cc4)cc3)C(=O)O2)cc1 | -5.54% (inactive)
O=C1Nc2ccc([N+](=O)[O-])cc2C1=Nc1cccc(CO)c1 | 8.6% (inactive)

SMILES | inhibition
CCOc1ccc(/C=N/NC(N)=S)cc1 | -25.2% (inactive)
c1ccc(-c2ccnc3nc(-n4cccc4)nn23)cc1 | 14.7% (inactive)
COc1cc(NC(=O)C2CC(c3ccccc3O)=NO2)c(OC)cc1Cl (stereo not given) | -3.49% (inactive)
CCc1ccc(-n2c(=S)sc3c(=O)n(-c4ccccc4OC)c(=S)[nH]c32)cc1 | -1.05% (inactive)
CC(OC(=O)c1ccc2ccccc2n1)C(=O)c1ccccc1 (stereo not given) | 3.19% (inactive)
CCOC(=O)C(CCOc1cccc(CC)c1)C(=O)OCC | 9.43% (inactive)
COC(C[C@@H]1O[C@@H]1C(=O)[C@H](C)OCc1ccccc1)OC | -11% (inactive)
COc1ccc(-c2oc3ncnc(NCCCO)c3c2-c2ccc(OC)cc2)cc1 | 17.8% (inactive)
CCOC(=O)c1ccc(N2C(=O)CC(N3CCN(C(=O)c4ccccc4)CC3)C2=O)cc1 (stereo not given) | 1.01% (inactive)
c1ccc(COc2ccccc2CNCc2cccnc2)cc1 | -6.88% (inactive)
CC(=O)Nc1ccc(C(=O)N(C2=NC(C)CS2)c2ccc(Cl)cc2)cc1 (stereo not given) | 20.1% (inactive)
O=S(=O)(NC(=S)Nc1ccccc1)c1ccc(F)cc1 | -5.64% (inactive)
CN(C)C(=O)CCC(=O)N1CCCCC1C(=O)Nc1ccc(Oc2ccccc2F)cc1 (stereo not given) | 3.39% (inactive)
Clc1ccc(C2=CSC3=Nc4cccc5cccc(c45)N23)cc1 | 21.2% (inactive)
COC(=O)c1ccc(OC(=O)c2nn(C)cc2Cl)c(OC)c1 | 8.9% (inactive)
COc1ccc(/C(N)=N/OC(=O)CCCc2ccccc2)cc1 | 48.1% (active)
COCCCN1C(=O)c2ccc(C(=O)OCC(=O)NCc3ccccc3OC)cc2C1=O | 2.82% (inactive)
COc1ccc(/C(N)=N/OC(=O)Oc2ccccc2)cc1 | 2.38% (inactive)
COc1cccc(NC(=O)COC(=O)CCOc2ccccc2OC)c1 | 30% (inactive)
Fc1cccc(Cl)c1CSc1ccc(-c2ccco2)nn1 | 46.6% (active)
COC(=O)c1ccc(C2C3=C(Nc4nnnn42)c2ccccc2OC3)cc1 (stereo not given) | 27.5% (inactive)
CN(C)CCc1c[nH]c2ccc(Cn3cncn3)cc12 | 5.24% (inactive)

SMILES | inhibition
C=C1C2C[C@H](O)C(C)(C)[C@@]2(O)[C@H](O)C[C@]23C[C@@](C)(O)[C@H](CC[C@H]12)[C@H]3O (stereo not given in full) | -10.5% (inactive)
COc1ccc(C(=O)COC(=O)c2ccc([N+](=O)[O-])s2)cc1OC | 60.6% (active)
CCOc1ccc(S(=O)(=O)NCCC(=O)N2CCCCCCC2)cc1 | -3.91% (inactive)
CC(C)(C)C(=O)/C(C#N)=C/c1ccc(O)cc1 | -0.948% (inactive)
CCN(C(=O)COC(=O)CCOc1cccc(C)c1)c1c(N)n(Cc2ccccc2)c(=O)[nH]c1=O | -2.83% (inactive)
NC(=S)N/N=C/c1coc2cc(Cl)ccc2c1=O | 42.4% (active)
NC(=O)CC(NC(=O)Cc1ccc(Br)cc1)c1ccc(NC2CC3CCC2C3)c([N+](=O)[O-])c1 (stereo not given) | 11.3% (inactive)
COc1ccc(NC(=O)/C(C#N)=C\c2cc(OC)c(OCc3ccc(C(=O)O)cc3)cc2Br)cc1 | 26.4% (inactive)
Cc1ccc(-c2nn(C(C)(C)C)c3ncnc(N)c23)cc1 | 46.3% (active)
Cc1ccc(-n2cnc3ncnc(-c4ccccc4)c32)cc1 | -13% (inactive)
CC(/C=N/NC(=O)c1cc(-c2ccc3ccccc3c2)n[nH]1)=C\c1ccco1 | 45.8% (active)
c1ccc(-c2nc(NCc3ccco3)c3ccccc3n2)cc1 | 49.9% (active)
CCOC(=O)c1cn[nH]c1NC(=S)Nc1ccccc1 | -4.24% (inactive)
CCOC(=O)C1CN(S(=O)(=O)c2ccc(OC)cc2)c2cc(Cl)ccc2O1 (stereo not given) | 15.1% (inactive)
CC(NC(=S)Nc1ccccc1)C1COc2ccccc2O1 (stereo not given) | 47.6% (active)
Cc1cccc(NC(=S)Nc2ccc(Cl)c(Cl)c2)c1 | 24.3% (inactive)
CCc1ccccc1NC1c2ccccc2C(=O)N1c1cccnc1 (stereo not given) | -1.26% (inactive)
CCn1c(=O)c([N+](=O)[O-])c(NCc2ccc3c(c2)OCO3)c2ccccc21 | 15.2% (inactive)
CC(=O)Nc1ccc(S(=O)(=O)Nc2ccc(N3CCCCC3)cc2)cc1 | -2.15% (inactive)
COCC1CCCN(Cc2cn[nH]c2-c2cc3ccccc3o2)C1 (stereo not given) | -1.56% (inactive)
COc1cc(/C=N/NC(=O)c2cccnc2)ccc1OC(=O)c1cccc(Br)c1 | 14.7% (inactive)
Cc1cc(N2CCCC2)ccc1NC(=O)COc1ccc(Cl)cc1 | 4.1% (inactive)

SMILES | inhibition
O=C(CN1CCCCC1)N1c2ccccc2Sc2ccc(C(F)(F)F)cc21 | 13.9% (inactive)
CN1CCC2(CC1)NC(=O)NC2=O | -10.9% (inactive)
C/C=N/NC(=O)CCCC(=O)N/N=C/C | 19.2% (inactive)
O=C1OCCN1C(=O)[C@H]1[C@H](c2ccc(F)cc2)C(c2ccccc2)=NN1c1ccc(Br)cc1 | 16.8% (inactive)
O=C(c1ccc(-n2cnnn2)cc1)N1CCN(C(c2ccccc2)c2ccccc2)CC1 | 2.74% (inactive)
O=C(Nc1ccccc1)/C(=C\c1ccco1)NC(=O)c1ccco1 | -2.56% (inactive)
O=C(Nc1cccc(Cl)c1)C1CCCN(c2cnccn2)C1 (stereo not given) | 42.8% (active)
N/C(=N\OC(=O)CCCC(=O)O)c1ncc(C(F)(F)F)cc1Cl | -12.6% (inactive)
CCCCCC(=O)Nc1ccc(-c2cn3cccnc3n2)cc1 | 33.6% (inactive)
COc1ccccc1C1=Nc2cccc3cccc(c23)N1 | 8.32% (inactive)
Cc1cc(C)n(-c2nc(SCC(=O)N3CCCC3)c3c4c(sc3n2)CCCC4)n1 | 47.4% (active)
CC1CC(=S)Nc2ccccc2N1Cc1ccccc1 (stereo not given) | 46.2% (active)
O=C1NC(=O)C2C1C(c1ccc([N+](=O)[O-])cc1)=NN2Cc1ccccc1 (stereo not given) | 46.2% (active)
CC(C)(C)c1nnc(NC(=O)C2c3ccccc3Oc3ccccc32)s1 | 29.5% (inactive)
N/C(=N\OC(=O)N1c2ccccc2Sc2ccccc21)c1ccc(Br)cc1 | -9.5% (inactive)
N=c1n(Cc2ccc(Cl)cc2)c2ccccc2n1CC(O)c1ccco1 (stereo not given) | 4.4% (inactive)
CCOC(=O)c1cc2c(=O)[nH]c(C(Cl)(Cl)Cl)nc2o1 | 1.82% (inactive)
COc1cccc(N(CC(=O)NCCSc2ccccn2)S(C)(=O)=O)c1 | -1.16% (inactive)
CC(C)Oc1c(Br)cc(Br)cc1/C=N/NC(N)=S | 51.7% (active)
COC(C[C@@H](O)C[C@H](O)[C@H](C)OCc1ccccc1)OC | -0.06% (inactive)
COc1ccc(-c2cc(C3CCN(c4ncccc4[N+](=O)[O-])CC3)[nH]n2)cc1 | 33% (inactive)
O=C(Oc1ccc(F)cc1)N1CCOCC1 | 97.5% (active)
